Experimental data from the supplement of paper PMC4466140.

The binders below were run against AgAbp1 (assay: SPOT peptide array binding signal intensity (averaged, normalized) (arbitrary units (background-subtracted, floor 0; scale differs between SH3 domains)); higher = stronger binding of the SH3 domain to the peptide).
Protocol: (§1)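 GST-tagged SH3 domains from S. cerevisiae (Sc), A. gossypii (Ag), C. albicans (Ca) and S. pombe (Sp) were incubated at 10 ug/ml overnight at 4 C on cellulose SPOT membranes carrying 292 synthetic 15-mer peptides mined from the S. cerevisiae proteome (cysteines replaced by serines). Binding was detected with anti-GST antibody, HRP secondary and chemiluminescence, quantified with Genespotter, and reported as normalized spot intensities averaged over biological replicates.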

Binder | SPOT peptide array binding signal intensity
QNTPPLPPKPKSPHL | 29

What follows are binders tested against AgBbc1 in the same assay as above.
Protocol: as §1

Binder | SPOT peptide array binding signal intensity
QNTPPLPPKPKSPHL | 4.75

These binders were tested against AgBem1-D1 in the same assay as above.
Protocol: as §1

Binder | SPOT peptide array binding signal intensity
QNTPPLPPKPKSPHL | ≤ 0

These binders were tested against AgBzz1-D1 in the same assay as above.
Protocol: as §1

Binder | SPOT peptide array binding signal intensity
QNTPPLPPKPKSPHL | 30

These binders were tested against AgBzz1-D2 in the same assay as above.
Protocol: as §1

Binder | SPOT peptide array binding signal intensity
QNTPPLPPKPKSPHL | 38

The binders below were run against AgCyk3 in the same assay as above.
Protocol: as §1

Binder | SPOT peptide array binding signal intensity
QNTPPLPPKPKSPHL | ≤ 0

Each binder was assayed against AgFus1 in the same assay as above.
Protocol: as §1

Binder | SPOT peptide array binding signal intensity
QNTPPLPPKPKSPHL | 17.5

Each binder was assayed against AgHof1 in the same assay as above.
Protocol: as §1

Binder | SPOT peptide array binding signal intensity
QNTPPLPPKPKSPHL | 777

The binders below were run against AgHse1 in the same assay as above.
Protocol: as §1

Binder | SPOT peptide array binding signal intensity
QNTPPLPPKPKSPHL | 39.5

What follows are binders tested against AgLsb1 in the same assay as above.
Protocol: as §1

Binder | SPOT peptide array binding signal intensity
QNTPPLPPKPKSPHL | 1

These binders were tested against AgLsb4 in the same assay as above.
Protocol: as §1

Binder | SPOT peptide array binding signal intensity
QNTPPLPPKPKSPHL | 60.5

Each binder was assayed against AgMyo5 in the same assay as above.
Protocol: as §1

Binder | SPOT peptide array binding signal intensity
QNTPPLPPKPKSPHL | ≤ 0

Each binder was assayed against AgNbp2 in the same assay as above.
Protocol: as §1

Binder | SPOT peptide array binding signal intensity
QNTPPLPPKPKSPHL | 6.5

These binders were tested against AgRvs167 in the same assay as above.
Protocol: as §1

Binder | SPOT peptide array binding signal intensity
QNTPPLPPKPKSPHL | 1

What follows are binders tested against AgSho1 in the same assay as above.
Protocol: as §1

Binder | SPOT peptide array binding signal intensity
QNTPPLPPKPKSPHL | 54

The binders below were run against AgSla1-D1-D2 in the same assay as above.
Protocol: as §1

Binder | SPOT peptide array binding signal intensity
QNTPPLPPKPKSPHL | 2

What follows are binders tested against AgSla1-D3 in the same assay as above.
Protocol: as §1

Binder | SPOT peptide array binding signal intensity
QNTPPLPPKPKSPHL | 1.5

What follows are binders tested against CaAbp1-D1 in the same assay as above.
Protocol: as §1

Binder | SPOT peptide array binding signal intensity
QNTPPLPPKPKSPHL | 55

The binders below were run against CaAbp1-D2 in the same assay as above.
Protocol: as §1

Binder | SPOT peptide array binding signal intensity
QNTPPLPPKPKSPHL | 226

What follows are binders tested against CaBbc1 in the same assay as above.
Protocol: as §1

Binder | SPOT peptide array binding signal intensity
QNTPPLPPKPKSPHL | 41.5

The binders below were run against CaBem1-D1 in the same assay as above.
Protocol: as §1

Binder | SPOT peptide array binding signal intensity
QNTPPLPPKPKSPHL | ≤ 0

Each binder was assayed against CaBzz1-D1 in the same assay as above.
Protocol: as §1

Binder | SPOT peptide array binding signal intensity
QNTPPLPPKPKSPHL | 46.5

These binders were tested against CaBzz1-D2 in the same assay as above.
Protocol: as §1

Binder | SPOT peptide array binding signal intensity
QNTPPLPPKPKSPHL | 48.2

What follows are binders tested against CaCyk3 in the same assay as above.
Protocol: as §1

Binder | SPOT peptide array binding signal intensity
QNTPPLPPKPKSPHL | 1

Each binder was assayed against CaFus1 in the same assay as above.
Protocol: as §1

Binder | SPOT peptide array binding signal intensity
QNTPPLPPKPKSPHL | ≤ 0

The binders below were run against CaHof1 in the same assay as above.
Protocol: as §1

Binder | SPOT peptide array binding signal intensity
QNTPPLPPKPKSPHL | 3

The binders below were run against CaHse1 in the same assay as above.
Protocol: as §1

Binder | SPOT peptide array binding signal intensity
QNTPPLPPKPKSPHL | 1110

The binders below were run against CaLsb1 in the same assay as above.
Protocol: as §1

Binder | SPOT peptide array binding signal intensity
QNTPPLPPKPKSPHL | 0.5

These binders were tested against CaLsb4 in the same assay as above.
Protocol: as §1

Binder | SPOT peptide array binding signal intensity
QNTPPLPPKPKSPHL | 521

The binders below were run against CaMyo5 in the same assay as above.
Protocol: as §1

Binder | SPOT peptide array binding signal intensity
QNTPPLPPKPKSPHL | 4

What follows are binders tested against CaNbp2 in the same assay as above.
Protocol: as §1

Binder | SPOT peptide array binding signal intensity
QNTPPLPPKPKSPHL | ≤ 0

What follows are binders tested against CaRvs167 in the same assay as above.
Protocol: as §1

Binder | SPOT peptide array binding signal intensity
QNTPPLPPKPKSPHL | 5.67

These binders were tested against CaRvs167-3 in the same assay as above.
Protocol: as §1

Binder | SPOT peptide array binding signal intensity
QNTPPLPPKPKSPHL | 6

The binders below were run against CaSho1 in the same assay as above.
Protocol: as §1

Binder | SPOT peptide array binding signal intensity
QNTPPLPPKPKSPHL | 81

Each binder was assayed against CaSla1-D1-D2 in the same assay as above.
Protocol: as §1

Binder | SPOT peptide array binding signal intensity
QNTPPLPPKPKSPHL | ≤ 0

Each binder was assayed against CaSla1-D3 in the same assay as above.
Protocol: as §1

Binder | SPOT peptide array binding signal intensity
QNTPPLPPKPKSPHL | 3.5

Each binder was assayed against ScAbp1 in the same assay as above.
Protocol: as §1

Binder | SPOT peptide array binding signal intensity
QNTPPLPPKPKSPHL | ≤ 0

What follows are binders tested against ScBbc1 in the same assay as above.
Protocol: as §1

Binder | SPOT peptide array binding signal intensity
QNTPPLPPKPKSPHL | ≤ 0

What follows are binders tested against ScBem1-D1 in the same assay as above.
Protocol: as §1

Binder | SPOT peptide array binding signal intensity
QNTPPLPPKPKSPHL | ≤ 0

These binders were tested against ScBzz1-D1 in the same assay as above.
Protocol: as §1

Binder | SPOT peptide array binding signal intensity
QNTPPLPPKPKSPHL | ≤ 0

The binders below were run against ScBzz1-D2 in the same assay as above.
Protocol: as §1

Binder | SPOT peptide array binding signal intensity
QNTPPLPPKPKSPHL | 4

These binders were tested against ScCyk3 in the same assay as above.
Protocol: as §1

Binder | SPOT peptide array binding signal intensity
QNTPPLPPKPKSPHL | 1

Each binder was assayed against ScFus1 in the same assay as above.
Protocol: as §1

Binder | SPOT peptide array binding signal intensity
QNTPPLPPKPKSPHL | 21

The binders below were run against ScHof1 in the same assay as above.
Protocol: as §1

Binder | SPOT peptide array binding signal intensity
QNTPPLPPKPKSPHL | 196

These binders were tested against ScHse1 in the same assay as above.
Protocol: as §1

Binder | SPOT peptide array binding signal intensity
QNTPPLPPKPKSPHL | ≤ 0

What follows are binders tested against ScLsb1 in the same assay as above.
Protocol: as §1

Binder | SPOT peptide array binding signal intensity
QNTPPLPPKPKSPHL | 1

These binders were tested against ScLsb2 in the same assay as above.
Protocol: as §1

Binder | SPOT peptide array binding signal intensity
QNTPPLPPKPKSPHL | 1

The binders below were run against ScLsb3 in the same assay as above.
Protocol: as §1

Binder | SPOT peptide array binding signal intensity
QNTPPLPPKPKSPHL | 4390

What follows are binders tested against ScLsb4 in the same assay as above.
Protocol: as §1

Binder | SPOT peptide array binding signal intensity
QNTPPLPPKPKSPHL | 52

The binders below were run against ScMyo3 in the same assay as above.
Protocol: as §1

Binder | SPOT peptide array binding signal intensity
QNTPPLPPKPKSPHL | 2

Each binder was assayed against ScMyo5 in the same assay as above.
Protocol: as §1

Binder | SPOT peptide array binding signal intensity
QNTPPLPPKPKSPHL | ≤ 0

What follows are binders tested against ScNbp2 in the same assay as above.
Protocol: as §1

Binder | SPOT peptide array binding signal intensity
QNTPPLPPKPKSPHL | 7.5

The binders below were run against ScPex13 in the same assay as above.
Protocol: as §1

Binder | SPOT peptide array binding signal intensity
QNTPPLPPKPKSPHL | 1360

Each binder was assayed against ScRvs167 in the same assay as above.
Protocol: as §1

Binder | SPOT peptide array binding signal intensity
QNTPPLPPKPKSPHL | 57.2

What follows are binders tested against ScSho1 in the same assay as above.
Protocol: as §1

Binder | SPOT peptide array binding signal intensity
QNTPPLPPKPKSPHL | 268

The binders below were run against ScSla1-D1-D2 in the same assay as above.
Protocol: as §1

Binder | SPOT peptide array binding signal intensity
QNTPPLPPKPKSPHL | ≤ 0

The binders below were run against ScSla1-D3 in the same assay as above.
Protocol: as §1

Binder | SPOT peptide array binding signal intensity
QNTPPLPPKPKSPHL | 4.5

Each binder was assayed against SpAbp1-D1 in the same assay as above.
Protocol: as §1

Binder | SPOT peptide array binding signal intensity
QNTPPLPPKPKSPHL | ≤ 0

What follows are binders tested against SpBbc1 in the same assay as above.
Protocol: as §1

Binder | SPOT peptide array binding signal intensity
QNTPPLPPKPKSPHL | ≤ 0

Each binder was assayed against SpBzz1-D1 in the same assay as above.
Protocol: as §1

Binder | SPOT peptide array binding signal intensity
QNTPPLPPKPKSPHL | 302

These binders were tested against SpBzz1-D2 in the same assay as above.
Protocol: as §1

Binder | SPOT peptide array binding signal intensity
QNTPPLPPKPKSPHL | 2.5
QQNRPLPQLPNRNNR | 1.5

Each binder was assayed against SpCyk3 in the same assay as above.
Protocol: as §1

Binder | SPOT peptide array binding signal intensity
QNTPPLPPKPKSPHL | ≤ 0
QQNRPLPQLPNRNNR | 123

Each binder was assayed against SpHof1 in the same assay as above.
Protocol: as §1

Binder | SPOT peptide array binding signal intensity
QNTPPLPPKPKSPHL | ≤ 0
QQNRPLPQLPNRNNR | 1520

The binders below were run against SpHof1-2 in the same assay as above.
Protocol: as §1

Binder | SPOT peptide array binding signal intensity
QNTPPLPPKPKSPHL | 11.2
QQNRPLPQLPNRNNR | 1990

What follows are binders tested against SpHof1-3 in the same assay as above.
Protocol: as §1

Binder | SPOT peptide array binding signal intensity
QNTPPLPPKPKSPHL | 28.8
QQNRPLPQLPNRNNR | 1170

Each binder was assayed against SpHse1 in the same assay as above.
Protocol: as §1

Binder | SPOT peptide array binding signal intensity
QNTPPLPPKPKSPHL | 16
QQNRPLPQLPNRNNR | 14

The binders below were run against SpLsb1 in the same assay as above.
Protocol: as §1

Binder | SPOT peptide array binding signal intensity
QNTPPLPPKPKSPHL | 956
QQNRPLPQLPNRNNR | 82.8

What follows are binders tested against SpLsb4 in the same assay as above.
Protocol: as §1

Binder | SPOT peptide array binding signal intensity
QNTPPLPPKPKSPHL | 1280
QQNRPLPQLPNRNNR | 6900

These binders were tested against SpMyo1 in the same assay as above.
Protocol: as §1

Binder | SPOT peptide array binding signal intensity
QNTPPLPPKPKSPHL | 19.5
QQNRPLPQLPNRNNR | 45.8

Each binder was assayed against SpNbp2 in the same assay as above.
Protocol: as §1

Binder | SPOT peptide array binding signal intensity
QNTPPLPPKPKSPHL | 42
QQNRPLPQLPNRNNR | 20

The binders below were run against SpPex13 in the same assay as above.
Protocol: as §1

Binder | SPOT peptide array binding signal intensity
QNTPPLPPKPKSPHL | 0.5
QQNRPLPQLPNRNNR | 3.5

Each binder was assayed against SpRvs167 in the same assay as above.
Protocol: as §1

Binder | SPOT peptide array binding signal intensity
QNTPPLPPKPKSPHL | 1090
QQNRPLPQLPNRNNR | 2080

These binders were tested against SpSla1-D1-D2 in the same assay as above.
Protocol: as §1

Binder | SPOT peptide array binding signal intensity
QNTPPLPPKPKSPHL | ≤ 0
QQNRPLPQLPNRNNR | 333

The binders below were run against SpSla1-D3 in the same assay as above.
Protocol: as §1

Binder | SPOT peptide array binding signal intensity
QNTPPLPPKPKSPHL | 3
QQNRPLPQLPNRNNR | 7
